The values that follow come from PubChem BioAssay AID429 (Emory University Molecular Libraries Screening Center, 2006).

Screen size: about 64,000 compounds; about 220 (0.34%) were called active.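 How the source made its calls: active means inhibition above 50%; inactive means the rest.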 Many of the other results were omitted from the sample, so actives are more common in it than they were.

In this assay the target is Heat shock protein HSP 90-alpha (Homo sapiens) (UniProt P07900). Description: Hsp90 geldanamycin-site probe displacement – cell lysate, fluorescence polarization, NCI-N417 lysate, primary screen (AID 429).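 Further: 0% = tracer plus lysate wells and 100% = tracer alone without lysate.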 The following applies: NCI-N417 lysate Hsp90, Cy3B-geldanamycin FP displacement; at 30 µM; stronger effect = higher value.
Regarding `O=C(O)CCC(=O)Nc1ccc(N2CCOCC2)cc1`, the inhibition is 8.24% (inactive). The figure for `COc1ccc(-n2c(SCC(=O)NCc3cccs3)nnc2-c2ccoc2C)cc1` is -1.94% (inactive); for `Cc1ccc(C)c(NC(=O)C2CC(=O)N(C(C)C)C2)c1` (centres undefined) it is -3.18% (inactive); for `CN(C)CCOC(=O)C(c1ccccc1)C1(O)CCCC1` (centres undefined) it is -3.68% (inactive). The figure for `COc1cc(C(=O)Nc2oc(-c3ccccc3)c(-c3ccccc3)c2C#N)cc(OC)c1OC` is 1.74% (inactive). As for `O=C(c1ccc2c(c1)OCO2)N1CCNc2ccccc2C1`, the inhibition was -1.64% (inactive).

For the molecule `O=c1cc(-c2ccccc2)[nH]c2nc(Cl)ccc12`, the inhibition is -1.33% (inactive).

In the case of `O=C(Nc1ccccc1-c1nnn(CC(=O)N2CCN(c3ccccc3)CC2)n1)c1cccs1`, the inhibition was 0.39% (inactive). The figure for `CCCCn1c(=S)[nH]c2ncccc2c1=O` is -6.13% (inactive); for `CCCN(CCc1ccccc1)C1CCc2c(O)cccc2C1` (centres undefined) it is -0.71% (inactive). For `O=C1c2oc3ccc(Br)cc3c(=O)c2C(c2cccc(F)c2)N1CCO` (centres undefined), the inhibition was -0.86% (inactive). The figure for `Cc1ccc(S(=O)(=O)N2CCCC2CO)cc1` (centres undefined) is -1.22% (inactive); for `COc1cc(C2C(C(=O)Nc3ccc(F)cc3)=C(C)Nc3nc(CCCO)nn32)cc(OC)c1OC` (centres undefined) it is -1.54% (inactive); for `Cn1c(=O)c2c(nc(SCC(=O)Nc3ccccc3N3CCCCC3)n2C)n(C)c1=O` it is -1.91% (inactive). With `COc1cc(N=C2C=CC(=O)C=C2)c2ncccc2c1` the figure was 3.25% (inactive); with `CCC/C(O)=C1\C(=O)CC(C)(C)CC1=Nc1ccccc1OC`, -4.54% (inactive).

On to `CCCCc1nc2ccccc2c(NC(=O)CN2CCN(C)CC2)c1CCC`, for which the inhibition is -1.26% (inactive).

With `CCCC(C(=O)NCc1ccco1)N(C(=O)CNS(=O)(=O)c1ccccc1)C1CCCC1` (centres undefined), the inhibition was -1.3% (inactive).

On to `CC(C)(Oc1ccc(C2CC2(Cl)Cl)cc1)C(=O)O` (centres undefined), for which the inhibition was 1.49% (inactive). As to `CC(C)Cn1c(N)c(C(=O)NCc2cccs2)c2nc3ccccc3nc21`, the inhibition was -3.05% (inactive). The figure for `OC[C@H]1O[C@@H](n2cnc3c(N[C@H]4CC5CCC4C5)ncnc32)[C@H](O)[C@@H]1O` (some centres undefined) is -1% (inactive); for `O=C(Nc1nccs1)C1CCCN1S(=O)(=O)c1cccc2cccnc12` (centres undefined) it is -1.15% (inactive). The figure for `CC(=O)/C(C)=N/O` is 5.45% (inactive); for `O=C(O)CCC(=O)NCc1ccc2[nH]c3c(c2c1)CCCC3` it is 62.8% (active); for `O=C(Nn1cnc2ccccc2c1=O)c1ccc(F)cc1Cl` it is -2.64% (inactive).

For the molecule `Cc1cccc(Cn2c(N3CCN(c4ccccc4)CC3)nc3c2c(=O)n(C)c(=O)n3C)c1`, the inhibition was -2.67% (inactive). With `O=c1cc(CSc2ccccn2)nc(N2CCN(c3ccccc3)CC2)[nH]1` the figure was -2.49% (inactive). With `C=CCn1c(N)c(S(=O)(=O)c2cccs2)c2nc3ccccc3nc21` the figure was -4.06% (inactive); with `O=C(CC1N=C2c3ccccc3N=C(SCc3ccccc3Cl)N2C1=O)NCc1ccco1` (centres undefined), -7.5% (inactive); with `CCNC(=O)CCc1nc(-c2ccc(C(C)(C)C)cc2)no1`, -1.56% (inactive).

For `COc1nc(Oc2ccc(=O)n(C)n2)nc(N(C)C)n1`, the inhibition is -0.95% (inactive). With `Cc1ccc(-c2nnc(SC(C)C#N)n2N)cc1` (centres undefined) the figure was 2.26% (inactive). With `N#CC1=C(N)Oc2n[nH]c(CSc3ccccc3)c2C12C(=O)Nc1ccccc12` (centres undefined) the figure was -11.3% (inactive); with `COc1cccc(NC(=O)c2ccccc2SC)c1`, -1.59% (inactive); with `CC(C)(C)c1ccc(NC(=O)NCc2ccco2)cc1`, -5.65% (inactive).

On to `CC(=O)N1CCC(C(=O)Nc2nc(-c3ccccc3)ns2)CC1`, for which the inhibition was -2.79% (inactive). Consider `CC1CCCN(C(=O)c2ccc3c(c2)C(=O)N(CCC2=CCCCC2)C3=O)C1` (centres undefined), for which the inhibition was -1.14% (inactive).

With `O=C(CCOc1ccccc1)NCc1ccccc1`, the inhibition is 2.46% (inactive). Consider `CC(=O)c1ccc(-n2nnnc2SCC(=O)N2CCN(C(=O)c3ccco3)CC2)cc1`, for which the inhibition is -0.68% (inactive). With `CN(c1ccccc1)c1ccc(/C=c2\s/c(=C(/C#N)C(=O)C(C)(C)C)n(Cc3ccco3)c2=O)cc1` the figure was 50.6% (active); with `CC(c1cccnc1)N(CCN(C)C)C(=O)Nc1ccc(Cl)c(Cl)c1` (centres undefined), -1.45% (inactive); with `O=C1[C@@H]2C(Cc3ccc(O)cc3)NC3(C(=O)Nc4ccc(F)cc43)[C@@H]2C(=O)N1c1ccc(F)cc1` (some centres undefined), -5.22% (inactive). Regarding `COC(=O)c1cc(S(=O)(=O)NC2CCN(Cc3ccccc3)CC2)cn1C`, the inhibition was -0.68% (inactive).

`Cc1cc2c(cc1C)NC(c1ccccn1)C1=C(CC(C)(C)CC1=O)N2` (centres undefined): the inhibition is 0.74% (inactive).

On to `NC1CCN(O)C1=O` (centres undefined), for which the inhibition was -1.33% (inactive). With `CC(C)(C)NCC(O)COc1cccc2[nH]c(=O)[nH]c12` (centres undefined) the figure was -2.65% (inactive). The figure for `C[C@H](NC(=O)NCCc1ccccc1)C(=O)O` is 1.74% (inactive); for `CCCc1nc2ccccc2c(=O)n1/N=C/c1ccc(O)c(O)c1` it is 70.7% (active); for `Cc1nc2ccc(S(=O)(=O)NCC(=O)O)cc2s1` it is -1.11% (inactive).

Turning to `O=C(CCC(=O)OCC(F)(F)C(F)F)NCc1ccccc1`, the inhibition is -3.91% (inactive). With `NS(=O)(=O)c1ccc(CCNC(=O)Nc2ccc(Cl)cc2)cc1` the figure was -2.49% (inactive); with `COc1ccc(-n2nc3c(c2NC(=O)Cc2cccc(C)c2)CS(=O)C3)cc1` (centres undefined), -2.13% (inactive); with `Cc1c(-c2nn(C)c(=O)c3ccccc23)oc2ccc(F)cc2c1=O`, 89.8% (active). With `CSCCC(Nc1nc2ccccc2s1)C(=O)O` (centres undefined) the figure was 2.67% (inactive). The figure for `CCOc1cccc(/C(O)=C2/C(=O)C(=O)N(CCOC)C2c2ccncc2)c1` (centres undefined) is 2.34% (inactive). As to `CCOC(=O)CSC1=C(C#N)C(c2sccc2C)CC(=O)N1` (centres undefined), the inhibition was -2.64% (inactive).

On to `COc1ccc(C(=O)NCc2cn3ccccc3n2)cc1`, for which the inhibition is 2.11% (inactive). Turning to `Oc1ccc(Cl)cc1/C=N/c1nc2ccccc2[nH]1`, the inhibition was 1.09% (inactive). The figure for `CCCC(=O)N1CCc2[nH]c3ccccc3c2C1` is -3.78% (inactive); for `CCC1(C)CC(=O)NC1=O` (centres undefined) it is 0.1% (inactive).

For the molecule `CC12CCC(C(=O)N(CCC#N)CCC#N)(CC1=O)C2(C)C` (centres undefined), the inhibition is -2.19% (inactive). Regarding `CN(c1ccc(C(=O)NCCC2=CCCCC2)cc1)S(C)(=O)=O`, the inhibition is -2.17% (inactive). In the case of `CS(=O)(=O)N1CCCC(C(=O)N2CCOCC2)C1` (centres undefined), the inhibition is -0.69% (inactive).

For the molecule `COc1ccccc1OCCOc1ccc(/C=N/n2cnnc2)cc1`, the inhibition is -1.96% (inactive). Turning to `O=C(O)C1CCCN(CCC=C(c2ccccc2)c2ccccc2)C1` (centres undefined), the inhibition is 0.96% (inactive). The figure for `O=C(O)CSC(NC(=O)c1cccnc1)(C(F)(F)F)C(F)(F)F` is -0.65% (inactive); for `NC(=NC(=O)c1ccccc1)C1=C(O)CCC1=O` it is 0.78% (inactive). The figure for `CC(C)NS(=O)(=O)c1ccc(OCC(=O)Nc2ccc3c(c2)OCCO3)cc1` is -7.01% (inactive); for `COc1cc(NCCCC#N)c2ncccc2c1` it is -2.3% (inactive). With `Cc1ccc(C)c(NS(=O)(=O)c2cc(Br)cnc2N)c1` the figure was 0.39% (inactive); with `CC(C)C1C2=C(CC(C)(C)CC2=O)ON1c1ccccc1` (centres undefined), -1.36% (inactive); with `COc1cc(NC(C)CCCNC(C)C)c2ncccc2c1` (centres undefined), 95.6% (active). With `CCOC(=O)Nc1ccc2c(c1)N(C(=O)CN1CCN3CCCC3C1)c1ccccc1CC2` (centres undefined), the inhibition was -6.22% (inactive). With `CCCCCC(O)c1cccc(OCc2ccc3ccccc3n2)c1` (centres undefined) the figure was 5.96% (inactive); with `COc1ccccc1Oc1ccc(S(=O)(=O)Nc2cccnc2)cc1`, -4.43% (inactive).

As to `O=C(NCCN1CCOCC1)c1c(F)c(F)c(F)c(F)c1F`, the inhibition is -0.16% (inactive). The figure for `CC(=O)c1c(C)c[nH]c1C` is 3.14% (inactive); for `NC(=O)C1=CN(C2OC(COP(=O)(O)OP(=O)(O)OC[C@H]3O[C@@H](n4cnc5c(N)ncnc54)C(OP(=O)(O)O)[C@H]3O)C(O)C2O)C=CC1` (some centres undefined) it is -0.66% (inactive); for `COC(=O)Cc1csc(Nc2c(C)n(C)n(-c3ccccc3)c2=O)n1` it is -1.47% (inactive). Consider `CCCc1nc2ccccc2c(=O)n1NC(=O)c1c(O)c2ccccc2[nH]c1=O`, for which the inhibition was -3.13% (inactive). With `COc1ccc(-c2nc(CS(=O)CC(=O)NCc3cccnc3)c(C)o2)cc1OC` (centres undefined) the figure was -3.8% (inactive); with `Cc1ccc(C)c(N(CC(=O)NCc2ccco2)C(=O)CCC(=O)Nc2ccccn2)c1`, -5.16% (inactive). `O=C(Nc1ccn(Cc2ccc(F)cc2)n1)c1ccncc1`: the inhibition was -2.29% (inactive). Take `Cc1cc(C(F)(F)F)n2ncc(-c3ccccc3)c2n1`: the inhibition is -3.41% (inactive).

In the case of `CCN(CC)S(=O)(=O)c1cccc(C(=O)Nc2cc(C)nn2-c2nc(C)cc(C)n2)c1`, the inhibition is -2.41% (inactive). Take `NC(=O)Cn1c(=O)oc2ccccc21`: the inhibition is 2.54% (inactive). The figure for `O=S1(=O)CC(NCc2ccccc2)C(Nc2ccc(Cl)cc2)C1` (centres undefined) is 1.54% (inactive); for `CCc1ccc(N(CC)c2ncnc3nc[nH]c23)cc1` it is -2.13% (inactive). For `CC1CC2C3CCC4=CC(=O)C=C[C@]4(C)[C@@]3(F)[C@@H](O)C[C@]2(C)[C@@]1(O)C(=O)CO` (some centres undefined), the inhibition is 0.93% (inactive). As for `O=S1(=O)CCN2C(=N1)SC1=C2CCN(Cc2ccccc2)C1`, the inhibition is 1.02% (inactive).

In the case of `C=CCNc1ncnc2ccc(Br)cc12`, the inhibition was -2.85% (inactive). For the molecule `COc1ccc(-c2nc(CS(=O)CC(=O)NCc3ccccn3)c(C)o2)cc1` (centres undefined), the inhibition is 71.4% (active). As to `CCOC(=O)C1CCCN(Cc2nc(N)nc(Nc3ccc(C)cc3)n2)C1` (centres undefined), the inhibition is -6.1% (inactive). `O=C(NCCc1ccc(Cl)cc1)C1CC(=O)N(C2CCCCC2)C1` (centres undefined): the inhibition was -0.35% (inactive).
